Data: PubChem BioAssay AID1159580 (chemical genetic matrix, 2015)
Among all 5,500 compounds or so, about 2,000 (36%) were called active. Not shown: some 18% with an inconclusive outcome. Cut-off read from the data, not from the text of the source: active = normalized growth mostly below about 0.91 (no sharp cut-off); inconclusive = no clear call, values can overlap the other calls; inactive = mostly above about 0.92. This is one part of the list.

Assay: chemical genetic growth profiling, strain panel (AID 1159580);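 note: tested at 20 µM; growth read once vehicle control cultures reached saturation at 30 °C; 1 = growth at the plate median or of vehicle wells; lower values mean less growth of the strain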
Conditions: growth OD

Measured: normalized growth

Cc1ccc(C(C)C)cc2c(C)ccc1-2
inactive: S. cerevisiae deletion strains, locus YJR043C, strain POL32, stronger effect = lower value 0.977 | S. cerevisiae deletion strains, locus YJR066W, strain TOR1, stronger effect = lower value 0.925 | S. cerevisiae deletion strains, locus YKL009W, strain mrt4, stronger effect = lower value 1.04 | S. cerevisiae deletion strains, locus YKL068W, stronger effect = lower value 1 | S. cerevisiae deletion strains, locus YKL085W, strain MDH1 (second series), stronger effect = lower value 1 | S. cerevisiae deletion strains, locus YKL085W, strain MDH1, stronger effect = lower value 1 | S. cerevisiae deletion strains, locus YKL160W, strain elf1, stronger effect = lower value 0.989 | S. cerevisiae deletion strains, locus YKL190W, strain CNB1, stronger effect = lower value 0.986 | S. cerevisiae deletion strains, locus YKR001C, strain vps1, stronger effect = lower value 1 | S. cerevisiae deletion strains, locus YKR026C, strain gcn3, stronger effect = lower value 1 | S. cerevisiae deletion strains, locus YKR091W, strain srl3, stronger effect = lower value 1 | S. cerevisiae deletion strains, locus YLL001W, strain dnm1, stronger effect = lower value 0.976 | S. cerevisiae deletion strains, locus YLL026W, stronger effect = lower value 0.998 | S. cerevisiae deletion strains, locus YLL041C, strain sdh2, stronger effect = lower value 1.01 | S. cerevisiae deletion strains, locus YLR027C, strain aat2, stronger effect = lower value 0.991 | S. cerevisiae deletion strains, locus YLR039C, strain RIC1, stronger effect = lower value 0.92 | S. cerevisiae deletion strains, locus YLR058C, strain SHM2, stronger effect = lower value 1 | S. cerevisiae deletion strains, locus YLR102C, strain apc9, stronger effect = lower value 1.02 | S. cerevisiae deletion strains, locus YLR113W, strain HOG1, stronger effect = lower value 1.03 | S. cerevisiae deletion strains, locus YLR221C, strain rsa3, stronger effect = lower value 1.02 | S. cerevisiae deletion strains, locus YLR258W, strain gsy2, stronger effect = lower value 0.999 | S. cerevisiae deletion strains, locus YLR262C, strain YPT6 (second series), stronger effect = lower value 1.01 | S. cerevisiae deletion strains, locus YLR262C, strain YPT6, stronger effect = lower value 0.909 | S. cerevisiae deletion strains, locus YLR268W, strain sec22, stronger effect = lower value 1.01 | S. cerevisiae deletion strains, locus YLR320W, strain mms22, stronger effect = lower value 1.01 | S. cerevisiae deletion strains, locus YLR330W, strain CHS5, stronger effect = lower value 1 | S. cerevisiae deletion strains, locus YLR342W, strain FKS1 (second series), stronger effect = lower value 0.944 | S. cerevisiae deletion strains, locus YLR342W, strain FKS1, stronger effect = lower value 1.03 | S. cerevisiae deletion strains, locus YLR357W, strain rsc2, stronger effect = lower value 0.982 | S. cerevisiae deletion strains, locus YLR370C, strain arc18, stronger effect = lower value 0.995 | S. cerevisiae deletion strains, locus YLR371W, strain rom2, stronger effect = lower value 1 | S. cerevisiae deletion strains, locus YLR384C, strain iki3, stronger effect = lower value 0.997 | S. cerevisiae deletion strains, locus YLR418C, strain cdc73, stronger effect = lower value 0.962 | S. cerevisiae deletion strains, locus YML016C, strain PPZ1, stronger effect = lower value 1 | S. cerevisiae deletion strains, locus YML032C, strain rad52, stronger effect = lower value 1.03 | S. cerevisiae deletion strains, locus YML120C, strain ndi1, stronger effect = lower value 1 | S. cerevisiae deletion strains, locus YML124C, strain tub3, stronger effect = lower value 1.02 | S. cerevisiae deletion strains, locus YMR058W, strain fet3, stronger effect = lower value 1.01 | S. cerevisiae deletion strains, locus YMR078C, strain ctf18, stronger effect = lower value 1.02 | S. cerevisiae deletion strains, locus YMR125W, strain sto1, stronger effect = lower value 1 | S. cerevisiae deletion strains, locus YMR129W, stronger effect = lower value 1.01 | S. cerevisiae deletion strains, locus YMR205C, strain PFK2, stronger effect = lower value 0.981 | S. cerevisiae deletion strains, locus YMR223W, strain ubp8, stronger effect = lower value 1.02 | S. cerevisiae deletion strains, locus YMR231W, strain pep5, stronger effect = lower value 0.978 | S. cerevisiae deletion strains, locus YMR263W, strain SAP30, stronger effect = lower value 0.993 | S. cerevisiae deletion strains, locus YMR307W, strain GAS1, stronger effect = lower value 0.914 | S. cerevisiae deletion strains, locus YNL067W, strain RPL9B, stronger effect = lower value 0.993 | S. cerevisiae deletion strains, locus YNL071W, strain lat1, stronger effect = lower value 0.991 | S. cerevisiae deletion strains, locus YNL183C, strain NPR1, stronger effect = lower value 0.981 | S. cerevisiae deletion strains, locus YNL209W, strain ssb2, stronger effect = lower value 1.01 | S. cerevisiae deletion strains, locus YNL233W, strain BNI4, stronger effect = lower value 0.989 | S. cerevisiae deletion strains, locus YNL248C, strain rpa49, stronger effect = lower value 1.02 | S. cerevisiae deletion strains, locus YNL250W, strain rad50, stronger effect = lower value 1.05 | S. cerevisiae deletion strains, locus YNL271C, strain bni1, stronger effect = lower value 1.03 | S. cerevisiae deletion strains, locus YNL298W, strain CLA4, stronger effect = lower value 1.02 | S. cerevisiae deletion strains, locus YNL307C, strain MCK1, stronger effect = lower value 0.995 | S. cerevisiae deletion strains, locus YNL322C, strain KRE1 (second series), stronger effect = lower value 0.994 | S. cerevisiae deletion strains, locus YNR049C, strain mso1, stronger effect = lower value 1 | S. cerevisiae deletion strains, locus YNR052C, strain pop2, stronger effect = lower value 1.02 | S. cerevisiae deletion strains, locus YOL006C, strain TOP1, stronger effect = lower value 1.02 | S. cerevisiae deletion strains, locus YOL012C, strain htz1 0.644 | S. cerevisiae deletion strains, locus YOL147C, strain pex11, stronger effect = lower value 1.03 | S. cerevisiae deletion strains, locus YOR001W, strain rrp6, stronger effect = lower value 1.04 | S. cerevisiae deletion strains, locus YOR061W, strain CKA2, stronger effect = lower value 1.01 | S. cerevisiae deletion strains, locus YOR069W, strain VPS5, stronger effect = lower value 1 | S. cerevisiae deletion strains, locus YOR070C, strain gyp1, stronger effect = lower value 0.994 | S. cerevisiae deletion strains, locus YOR080W, strain dia2, stronger effect = lower value 1.01 | S. cerevisiae deletion strains, locus YOR083W, strain WHI5, stronger effect = lower value 0.987 | S. cerevisiae deletion strains, locus YOR106W, strain vam3, stronger effect = lower value 1.01 | S. cerevisiae deletion strains, locus YOR136W, strain idh2, stronger effect = lower value 1.03 | S. cerevisiae deletion strains, locus YOR144C, strain elg1, stronger effect = lower value 1.02 | S. cerevisiae deletion strains, locus YOR184W, strain ser1, stronger effect = lower value 0.991 | S. cerevisiae deletion strains, locus YOR231W, strain MKK1, stronger effect = lower value 0.984 | S. cerevisiae deletion strains, locus YOR265W, strain rbl2, stronger effect = lower value 0.992 | S. cerevisiae deletion strains, locus YOR270C, strain vph1, stronger effect = lower value 1.1 | S. cerevisiae deletion strains, locus YOR290C, strain snf2, stronger effect = lower value 0.98 | S. cerevisiae deletion strains, locus YOR316C, strain cot1, stronger effect = lower value 1.02 | S. cerevisiae deletion strains, locus YPL051W, strain arl3, stronger effect = lower value 0.984 | S. cerevisiae deletion strains, locus YPL078C, strain atp4, stronger effect = lower value 0.979 | S. cerevisiae deletion strains, locus YPL106C, strain sse1, stronger effect = lower value 0.997 | S. cerevisiae deletion strains, locus YPL240C, strain hsp82, stronger effect = lower value 0.999 | S. cerevisiae deletion strains, locus YPL241C, strain CIN2, stronger effect = lower value 1 | S. cerevisiae deletion strains, locus YPL256C, strain CLN2, stronger effect = lower value 0.98 | S. cerevisiae deletion strains, locus YPR119W, strain clb2, stronger effect = lower value 1.02 | S. cerevisiae deletion strains, locus YPR141C, strain kar3, stronger effect = lower value 1.01 | S. cerevisiae deletion strains, locus YPR163C, strain tif3, stronger effect = lower value 1.04 | S. cerevisiae deletion strains, locus YPR167C, strain met16, stronger effect = lower value 1.02 | S. cerevisiae deletion strains, strain wtn01, stronger effect = lower value 1.04 | S. cerevisiae strains, strain wild type, stronger effect = lower value 0.995
